High-throughput results deposited in PubChem BioAssay by National Center for Advancing Translational Sciences (NCATS).
A selection: hits, their analogues and other compounds. The true share with any hit is near 1.2%.
gsp ag – activates gsp, the McCune-Albright syndrome mutation. gsp mutant cells, cAMP HTRF, 30 min. Potency, µM (titrated, usually from 76.9 µM), for the others: at the highest dose activation (cAMP increase), hits mostly activators. actives 0.13% (n = 340,000). AID 624287; active = well fitted activation curve with a large enough effect; inconclusive = small, poorly fitted or top-dose-only effect, or another doubt; inactive = no such curve, though single readings can be large or run the other way; cell line not stated here;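 note: phosphodiesterase inhibitor Ro 20-1724 added with compounds to block cAMP breakdown; potency is the fitted concentration of half-maximal effect; nearly all actives have a fitted effect of over 60% in size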
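Cells in DMEM/10% FBS with G418 were pretreated with compounds in DMSO plus […] (300 uM stock) for 30 min at 37C. cAMP was measured by HTRF (cAMP-d2 plus anti-cAMP antibody-K) after 30 min at room temperature.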
TSHR antag – human thyrotropin receptor antagonism | P16473 | TSHR-expressing cells, TSH-stimulated cAMP HTRF, 2 h; stronger effect = lower value | activity change, negative = inhibition, % at 11.5 µM | actives 0.2% (n = 330,000) | AID 504810;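 active = activity change below a set negative limit, meaning inhibition stronger than a set level, cut at about -70% in these data; inconclusive = activity change between two set negative limits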; note: % is set by controls: 0 for no effect and ±100 for the full control effect
Target sequence (P16473 whole entry, looked up): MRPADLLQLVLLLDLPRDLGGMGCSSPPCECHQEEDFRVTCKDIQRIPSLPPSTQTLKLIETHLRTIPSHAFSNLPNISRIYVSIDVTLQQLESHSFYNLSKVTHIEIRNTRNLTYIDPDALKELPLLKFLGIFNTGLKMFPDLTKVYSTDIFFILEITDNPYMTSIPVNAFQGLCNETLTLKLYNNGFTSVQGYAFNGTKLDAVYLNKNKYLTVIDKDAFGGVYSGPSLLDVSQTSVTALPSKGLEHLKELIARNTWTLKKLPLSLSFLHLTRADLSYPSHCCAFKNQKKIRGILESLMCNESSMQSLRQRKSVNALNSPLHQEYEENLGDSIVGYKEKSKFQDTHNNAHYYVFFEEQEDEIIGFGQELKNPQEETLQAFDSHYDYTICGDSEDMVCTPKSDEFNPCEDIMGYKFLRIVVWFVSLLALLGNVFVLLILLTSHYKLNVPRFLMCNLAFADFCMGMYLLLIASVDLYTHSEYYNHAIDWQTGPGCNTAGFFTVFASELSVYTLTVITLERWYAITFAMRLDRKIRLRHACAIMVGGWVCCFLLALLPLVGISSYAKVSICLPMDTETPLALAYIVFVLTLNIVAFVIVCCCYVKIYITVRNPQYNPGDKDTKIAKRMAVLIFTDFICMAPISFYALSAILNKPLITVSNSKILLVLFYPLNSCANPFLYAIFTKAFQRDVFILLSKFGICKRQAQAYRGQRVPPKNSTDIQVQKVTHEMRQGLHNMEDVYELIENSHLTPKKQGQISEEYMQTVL
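Competitive HTRF cAMP read-out (cryptate anti-cAMP antibody, cAMP-d2; 30 min, room temperature) in freshly harvested TSHR cells. Compounds added before TSH at EC80 (4nM final), followed by 2 hours' incubation at 37 deg C.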
uPA surface inh – blocks generation of uPA at the cell surface; cell surface uPA generation assay, qHTS; Potency, µM (highest dose often 38.3 µM), for the others: top-dose activity change, negative = inhibition, hits mostly inhibitors; actives 0.31% (n = 330,000); active = well fitted inhibition curve with a large enough effect; inconclusive = small, poorly fitted or top-dose-only effect; inactive = no such curve, though single readings can be large or run the other way; tested in mouse RAW 264.7 cells; note: potency is the fitted concentration of half-maximal effect; % is set by controls: 0 for no effect and ±100 for the full control effect; nearly all actives have a fitted effect of over 55% in size
MmCpn inh – M. maripaludis TRiC chaperonin inhibition. Potency, µM (top dose mostly 76.9 µM), for inactives: top-dose activity, negative = inhibition, usual class: inhibitors. actives 0.031% (n = 330,000). purified Mm-Cpn ATPase, ADP Transcreener TR-FRET; active = well fitted inhibition curve with a large enough effect; inconclusive = small, poorly fitted or top-dose-only effect; note: potency is the fitted concentration of half-maximal effect; % is set by controls: 0 for no effect and ±100 for the full control effect; nearly all actives have a fitted effect of over 80% in size
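Quantitative HTS used 25 nM Mm-CPN and 10 uM ATP in magnesium/KCl Tris buffer, pH 7.4, with 1 mM DTT. Hydrolysis ran 30 min at 37°C; ADP was read by HTRF.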
CCT modulator – cytosolic chaperonin activity modulation; AID 651819; actives 0.3% (n = 360,000); activity change, % (test concentration not listed), hits read low; purified chaperonin ATPase assay, HTRF ADP detection, 30 min; in the data active = activity change below about -30%; note: % is set by controls: 0 for no effect and ±100 for the full control effect
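ATPase activity: ADP formed was measured by HTRF Transcreener (665/615 nm ratio) after 30 min at 37 deg C with 10 uM ATP. Compounds screened at one 76 uM concentration against 40 or 20 nM TRiC in Tris pH 7.4/KCl/MgCl2/DTT buffer.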
gsp antag – gsp mutant antagonism. gsp-mutant cells, cAMP HTRF, 30 min. Potency, µM (top dose mostly 76.9 µM), for inactives: at the highest dose activity change, negative = inhibition, most hits filed as inhibitors. actives 0.4% (n = 340,000); calls by dose curve; cell line not stated here;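 note: intracellular cAMP measured with PDE inhibitor Ro 20-1724 present during compound exposure; potency is the fitted concentration of half-maximal effect; % is set by controls: 0 for no effect and ±100 for the full control effect; nearly all actives have a fitted effect of over 65% in size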
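G418-selected cells were plated in DMEM/10% FBS for 16-24 h at 37C, then treated with compounds plus the PDE inhibitor […] (300 uM solution added) for 30 min at 37C. Intracellular cAMP was measured by HTRF after 30 min lysis at room temperature.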
* marks the source's active call; other numbers are inactive results; [ ] = dose if it differs, or a comment.

For CC(C)(CO)NS(=O)(=O)c1ccc2c(c1)C(=NO)c1cc(S(=O)(=O)NC(C)(C)CO)ccc1-2 the results were gsp ag 7.1µM*, TSHR antag 41, uPA surface inh -3%, MmCpn inh 3%, CCT modulator -1 and gsp antag 5%.
NS(=O)(=O)c1ccc(NC(=O)c2ccc(S(=O)(=O)N3CCCCCC3)cc2)cc1 was read as gsp ag -1%[15.4 µM], TSHR antag -11, uPA surface inh 0%, MmCpn inh 0%, CCT modulator -3 and gsp antag -3%.
For COc1cc(/C=C(\C#N)C(=O)N2CCc3ccccc32)ccc1O the results were gsp ag -28%, TSHR antag 6, uPA surface inh 0%, MmCpn inh 1%, CCT modulator -2 and gsp antag -1%.
`O=C(O)c1ccc(-c2ccc(OS(=O)(=O)c3ccccc3F)cc2)cc1` gave gsp ag -3%[15.4 µM], TSHR antag -13, uPA surface inh 3%, MmCpn inh 1%, CCT modulator 3 and gsp antag -10%.
For COCCNC(=O)c1ccc2c3n(nc2c1)-c1ccc(Cl)cc1CO3 the results were gsp ag -8%, TSHR antag 2, uPA surface inh 10µM*, MmCpn inh -24%, CCT modulator -1 and gsp antag -7%.
NS(=O)(=O)c1ccc(CNC(=O)c2cc(-c3ccccn3)nc3ccc(Cl)cc23)cc1 was read as gsp ag -1%[15.4 µM], TSHR antag -11, uPA surface inh -8%, MmCpn inh inconclusive, CCT modulator -55* and gsp antag 22%.
Cc1ccc(OCc2cc(C(=O)NC3CCCCC3)no2)cn1 was read as gsp ag 14%, TSHR antag -109*, uPA surface inh -26%, MmCpn inh 0%, CCT modulator 1 and gsp antag -6%.
Screening O=C(c1ccc2c(c1)OCO2)N1CCC2(CC1)Oc1ccc(F)cc1C(=O)C21CC(c2ccccc2)=NO1 (centres undefined) returned gsp ag 15%, TSHR antag 1, uPA surface inh 6%, MmCpn inh -2%, CCT modulator -1 and gsp antag -14%.
CCN(CC)S(=O)(=O)c1ccc(S(=O)(=O)Nc2ccc3c(c2)oc2ccccc23)cc1 was read as gsp ag 24%, TSHR antag -10, uPA surface inh 2%, MmCpn inh 0%, CCT modulator 0 and gsp antag -35%.
For CC1CCCC(NC(=O)COC(=O)c2ccc([N+](=O)[O-])o2)C1C (centres undefined) the results were gsp ag 15%, TSHR antag -2, uPA surface inh 1%, MmCpn inh 1%, CCT modulator -64* and gsp antag 1%.
`CC(=O)n1cc(C2C(=O)CCCC2=O)c2ccccc21` gave gsp ag inconclusive, TSHR antag -7, uPA surface inh 3%, MmCpn inh -2%, CCT modulator 2 and gsp antag 6%.
`C=CCCN(C1CCCC1)S(=O)(=O)c1ccccc1Br` gave TSHR antag -23, uPA surface inh -11%, MmCpn inh 0%, CCT modulator 0 and gsp antag 0%.
Cc1ccc(N(CCC#N)C(=O)CSc2nc3ccccc3c(=O)[nH]2)cc1 was read as gsp ag -7%, TSHR antag -8, uPA surface inh -13%, MmCpn inh 2%, CCT modulator -1 and gsp antag 50µM*.
Screening N#Cc1c(Cl)cccc1N1CCSCC1 returned CCT modulator -2.
`Clc1ccc(-c2cccc3nccn23)c(Cl)c1` gave CCT modulator -77*.
Screening CCCc1cc(=O)[nH]c(SCC(=O)N2CCN(S(=O)(=O)c3ccc4ccccc4c3)CC2)n1 returned gsp ag 19%, TSHR antag -7, uPA surface inh 3%, MmCpn inh 1%, CCT modulator -3 and gsp antag -11%.
Screening Cc1ccc(NC(=O)COC(=O)c2ccc(NC(=O)CC#N)cc2)cc1S(=O)(=O)N1CCOCC1 returned gsp ag -18%, TSHR antag 20, uPA surface inh 0%, MmCpn inh 32µM*, CCT modulator -1 and gsp antag -2%.
For O=C(NNC(=S)NCc1ccc(Cl)cc1)c1ccc(Br)o1 the results were gsp ag -13%, TSHR antag 16, uPA surface inh 5%, MmCpn inh 0%, CCT modulator -8 and gsp antag -5%.
Screening Cc1cccc(-n2ncc3c(N4CCCC4)ncnc32)c1 returned gsp ag -4%, TSHR antag -4, uPA surface inh -19%, MmCpn inh -2%, CCT modulator 1 and gsp antag -4%.
Screening Cc1[nH]c(=O)[nH]c(=O)c1S(=O)(=O)Nc1ccc(F)c(Cl)c1 returned gsp ag -3%, TSHR antag -3, uPA surface inh -16%, MmCpn inh 1%, CCT modulator 0 and gsp antag 1%.
`CC1Cc2cc(/C(O)=C3/C(=O)C(=O)N(Cc4cccnc4)C3c3cccc(O)c3)ccc2O1` (centres undefined) gave gsp ag inconclusive, TSHR antag 12, uPA surface inh -4%, MmCpn inh 1%, CCT modulator -79* and gsp antag 2%.
For COc1ccc(-c2nc(CN3CCN(c4ncnc5ccccc45)CC3)c(C)o2)c(OC)c1 the results were gsp ag -19%, TSHR antag -17, uPA surface inh inconclusive, MmCpn inh 1%, CCT modulator 4 and gsp antag 32µM*.
COc1ccc(CCNC(=O)CC2COc3ccccc3O2)cc1OC (centres undefined) was read as gsp ag -4%, TSHR antag 10, uPA surface inh -3%, MmCpn inh 3%, CCT modulator 1 and gsp antag -6%.
Screening COc1ccc(CNC(=O)C(NC(C)=O)C(=O)Nc2ccc(C(C)C)cc2)cc1 (centres undefined) returned gsp ag -29%, TSHR antag -3, uPA surface inh 6%, MmCpn inh -1%, CCT modulator -41* and gsp antag 6%.
For O=C(CSc1nnc(NC(=O)c2cccc(F)c2)s1)NCC1CCCO1 (centres undefined) the results were gsp ag -25%, TSHR antag -5, uPA surface inh inconclusive, MmCpn inh -5%, CCT modulator 0 and gsp antag -17%.
For COC(=O)[C@H]1C[C@@H]1[C@H](N)c1ccccc1 the results were gsp ag inconclusive, TSHR antag 4, uPA surface inh -12%, MmCpn inh -3%, CCT modulator -49* and gsp antag 9%.
